# Results from the supplement of paper PMC7411640.
# Counter-ions that a name gives are not always drawn.
# System: MDA-MB-468
# Assay: phospho-S6 immunofluorescence (DAPI-normalised), per-plate z-score; higher = higher phospho-S6 signal (less pathway suppression)
# Settings: 24 h
# Procedure: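 GPCR-targeted compound library (MedChemExpress HY-L006) tested on MDA-MB-468 PTEN-null TNBC cells in 384-well plates at 0.1, 1 or 10 uM, combined with vehicle, GDC0941 450 nM or lapatinib 1 uM, for 24 h. Phospho-S6 (S240/244) immunofluorescence normalised to DAPI and expressed as a per-plate z-score; values are the mean of biological triplicates.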
SMILES,phospho-S6 immunofluorescence (z-score) (co-treatment: GDC0941 450 nM),phospho-S6 immunofluorescence (z-score) (co-treatment: lapatinib 1 uM),phospho-S6 immunofluorescence (z-score) (co-treatment: vehicle)
CCCCC1=NC2(CCCC2)C(=O)N1Cc1ccc(-c2ccccc2-c2nnn[nH]2)cc1 [Irbesartan] (compound 10 µM),0.03,0.13,0.09
CCCc1nc(C(C)(C)O)c(C(=O)OCc2oc(=O)oc2C)n1Cc1ccc(-c2ccccc2-c2nnn[nH]2)cc1 [Olmesartan (medoxomil)] (compound 10 µM),-0.4,-0.27,-0.03
Cc1nc2c([nH]1)-c1ccccc1N(C(=O)c1ccc(NC(=O)c3ccccc3-c3ccccc3)cc1)CC2 [Conivaptan (hydrochloride)] (compound 10 µM),0.65,0.52,0.94
CC(C)N(CCCCOCC(=O)NS(C)(=O)=O)c1cnc(-c2ccccc2)c(-c2ccccc2)n1 (compound 10 µM),0.87,0.26,-0.38
CC(C)Cc1ccc([C@@H](C)C(=O)NS(C)(=O)=O)cc1 [Reparixin] (compound 10 µM),0.03,0.34,-1.14
Cc1ccc(NC(=S)NNc2c([N+](=O)[O-])cc(C(F)(F)F)cc2[N+](=O)[O-])cc1Cl (compound 10 µM),0.79,-0.44,-0.73
CN(C)[C@@H]1CCc2[nH]c3ccc(NC(=O)c4ccc(F)cc4)cc3c2C1 (compound 10 µM),0.67,-1.38,-0.54
OC(CNCC(O)C1CCc2cc(F)ccc2O1)C1CCc2cc(F)ccc2O1 (stereo unspecified) [Nebivolol (hydrochloride)] (compound 10 µM),-2.5,-3.76,-2.22
CCOC(=O)N1CCC(=C2c3ccc(Cl)cc3CCc3cccnc32)CC1 [Loratadine] (compound 10 µM),-1.77,-0.82,-1.25
CCCCC(=O)N(Cc1ccc(-c2ccccc2-c2nnn[nH]2)cc1)[C@H](C(=O)O)C(C)C.CCOC(=O)[C@H](C)C[C@@H](Cc1ccc(-c2ccccc2)cc1)NC(=O)CCC(=O)O (compound 10 µM),0.23,0.37,0.21
NC1=NCC2c3ccccc3Cc3ccccc3N12 (stereo unspecified) [Epinastine] (compound 10 µM),-0.05,-0.81,0.35
CC(C)C(=O)OCC(=O)[C@@]12O[C@H](C3CCCCC3)O[C@@H]1C[C@H]1[C@@H]3CCC4=CC(=O)C=C[C@]4(C)[C@H]3[C@@H](O)C[C@@]12C [Ciclesonide] (compound 10 µM),-3.85,0,-1.25
Cc1ccccc1C(=O)Nc1ccc(C(=O)N2CCCC(N(C)C)c3ccccc32)cc1 (stereo unspecified) [Mozavaptan] (compound 10 µM),-0.25,-0.18,-0.16
CN(C)CC[C@@H](c1ccc(Cl)cc1)c1ccccn1 [Dexchlorpheniramine (maleate)] (compound 10 µM),0.61,-0.08,-0.33
CCCCc1nc(Cl)c(CO)n1Cc1ccc(-c2ccccc2-c2nnn[nH]2)cc1 [Losartan (potassium)] (compound 10 µM),0.74,0.83,0.81
O=C(c1ccc(F)cc1)C1CCN(CCn2c(=O)[nH]c3ccccc3c2=O)CC1 [Ketanserin] (compound 10 µM),-0.64,-0.02,-0.85
CNS(=O)(=O)Cc1ccc2[nH]cc(CCN(C)C)c2c1 [Sumatriptan (succinate)] (compound 10 µM),0.01,0.48,0.55
C[C@]12CCC(=O)C=C1CC[C@@H]1[C@@H]2CC[C@@]2(C)[C@H]1CC[C@]2(O)C(=O)CO [Cortodoxone] (compound 10 µM),-0.95,1.37,-0.43
CC(=O)[C@H]1CC[C@H]2[C@@H]3CC=C4C[C@@H](O)CC[C@]4(C)[C@H]3CC[C@]12C [Pregnenolone] (compound 10 µM),1.58,1.58,0.85
CCCN(CCC)CCc1cccc2c1CC(=O)N2 [Ropinirole (hydrochloride)] (compound 10 µM),0.64,1.04,1.01
Clc1ccc(CCCOCCCN2CCCCC2)cc1 [Pitolisant (hydrochloride)] (compound 10 µM),0.75,-0.69,-0.12
CC[C@H](NC(=O)c1c(C)c(-c2ccccc2)nc2ccccc12)c1ccccc1 (compound 10 µM),-4.55,-3.25,-1.64
Cc1cc(C(C)(C)C)c(O)c(C)c1CC1=NCCN1 [Oxymetazoline (hydrochloride)] (compound 10 µM),0.28,-0.17,-0.03
C[N+]1(C)[C@@H]2CC[C@H]1C[C@@H](OC(=O)C(O)c1ccccc1)C2 (stereo partly specified) [Homatropine (methylbromide)] (compound 10 µM),0.87,1.2,1.2
COc1ccc(-c2oc3c(CC=C(C)C)c(O)cc(O)c3c(=O)c2O[C@@H]2O[C@@H](C)[C@H](O)[C@@H](O)[C@H]2O)cc1 [Baohuoside I] (compound 10 µM),-5.72,-5.94,-7.08
O=C(O)CCc1ccc(NCc2cccc(Oc3ccccc3)c2)cc1 (compound 10 µM),-0.04,0.32,1.24

SMILES,phospho-S6 immunofluorescence (z-score) (co-treatment: GDC0941 450 nM),phospho-S6 immunofluorescence (z-score) (co-treatment: lapatinib 1 uM),phospho-S6 immunofluorescence (z-score) (co-treatment: vehicle)
COc1ccc2[nH]cc(CCNC(C)=O)c2c1 [Melatonin] (compound 10 µM),-1.25,0.24,-0.21
NC(=O)CC[C@H](N)C(=O)O [L-Glutamine] (compound 10 µM),-0.23,-0.64,-0.12
O=C(COc1ccc(C(=O)c2ccccc2)cc1)NC1CCN(Cc2ccccc2)CC1 [AdipoRon] (compound 10 µM),-4.84,-4.87,-1.92
CC(C)(C)NCC(O)c1ccc(O)c(CO)c1 (stereo unspecified) [Salbutamol (hemisulfate)] (compound 10 µM),0.44,1.46,0.8
OCCOCCN1CCN(Cc2cccc(Oc3ccccc3)c2)CC1 (compound 10 µM),-0.36,0.35,-1.04
O=C(Nc1ccccc1)C12CC1C(=NO)c1ccccc1O2 (stereo unspecified) (compound 10 µM),-0.19,-0.81,0.75
Cc1cc(C)nc(NS(=O)(=O)c2ccc(NC(=S)NC(=O)COc3ccc(Br)cc3Cl)cc2)n1 (compound 10 µM),0.46,-0.41,0.28
CN(C)CCOC(c1ccccc1)c1ccccc1.Cn1c(=O)c2[nH]c(Cl)nc2n(C)c1=O [Dimenhydrinate] (compound 10 µM),-1.22,0.01,-0.02
CCCCCCOc1nsnc1C1=CCCN(C)C1 [Xanomeline (oxalate)] (compound 10 µM),-0.72,-0.5,1.16
c1cc(CN2CCCNCCNCCCNCC2)ccc1CN1CCCNCCNCCCNCC1 [Plerixafor] (compound 10 µM),-0.31,0.01,0.2
CN(C)N(C)C(=O)[C@@]1(Cc2ccccc2)CCCN(C(=O)[C@@H](Cc2c[nH]c3ccccc23)NC(=O)C(C)(C)N)C1 [Anamorelin (hydrochloride)] (compound 10 µM),-1.14,-0.96,-0.1
CN(C)CCCN1c2ccccc2CCc2ccc(Cl)cc21 [Clomipramine (hydrochloride)] (compound 10 µM),-1.98,-3.26,-1.14
COc1ccc(N2CCOCC2)c2sc(NC(=O)N3CCC(C)(O)CC3)nc12 [Tozadenant] (compound 10 µM),0.02,0.77,0.82
OC(CCN1CCCCC1)(c1ccccc1)C1CCCCC1 (stereo unspecified) [Trihexyphenidyl (hydrochloride)] (compound 10 µM),-0.3,-0.52,0.56
O=c1ccn([C@@H]2O[C@H](COP(=O)(O)OP(=O)(O)OP(=O)(O)OP(=O)(O)OC[C@H]3O[C@@H](n4ccc(=O)[nH]c4=O)[C@H](O)[C@@H]3O)[C@@H](O)[C@H]2O)c(=O)[nH]1 [Diquafosol (tetrasodium)] (compound 10 µM),0.01,0.71,-0.38
CCC(=O)NC[C@@H]1C[C@H]1c1cccc2c1CCO2 [Tasimelteon] (compound 10 µM),-1.06,-0.25,0.27
CCOCCn1c(C2CCN(CCc3ccc(C(C)(C)C(=O)O)cc3)CC2)nc2ccccc21 [Bilastine] (compound 10 µM),0.51,0.94,-0.28
Cc1cccn2c(=O)c(C=C(C#N)c3nc4ccccc4s3)c(Oc3ccc(F)cc3)nc12 (compound 10 µM),0.33,1.14,-0.48
Clc1ccccc1CN1CCc2sccc2C1 [Ticlopidine (hydrochloride)] (compound 10 µM),-1.14,-0.33,-0.63
CN(C)CCC(c1ccc(Cl)cc1)c1ccccn1 (stereo unspecified) [Chlorpheniramine (maleate)] (compound 10 µM),-5.85,-10.5,-8.97
COc1ccc2cccc(CCNC(C)=O)c2c1 [Agomelatine] (compound 10 µM),0.97,0.54,0.35
CN1CCC(OC(c2ccccc2)c2ccccc2)CC1 [Diphenylpyraline (hydrochloride)] (compound 10 µM),0.68,0.42,-0.04
O=c1[nH]c2ccccc2n1CCN1CCN(c2cccc(C(F)(F)F)c2)CC1 [Flibanserin] (compound 10 µM),-0.19,-0.04,0.48
C=CCN1CCCC1CNC(=O)c1cc(S(N)(=O)=O)cc(OC)c1OC (stereo unspecified) [Veralipride] (compound 10 µM),-0.02,1.05,0.08
N=C(N)NC(=O)Cc1c(Cl)cccc1Cl [Guanfacine (hydrochloride)] (compound 10 µM),0.64,0.23,0.38
COc1ccc(CNC(=O)c2sc3nc(C)cc(C)c3c2N)cc1 (compound 10 µM),-1.98,1.66,0.34
